An excerpt weighted towards active compounds, which were near 2.2% of everything screened.
Platelet DG rel: platelet dense granule release activity; human platelet-rich plasma, SFLLRN dense granule ATP release, luminescence; 0.22% of 300,000 active; inhibition, %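 (compounds screened at 7.5 µM in platelet-rich plasma)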;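 active = mean replicate score, as percent of positive control, at or above 50; inconclusive = mean below 50 but at least one replicate at or above 50; inactive = mean and every replicate below 50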
HIF activator: HIF pathway transcriptional activation | 0.32% of 300,000 active | activation, % at 7.5 µM (by protocol) | U2OS HRE-luciferase reporter, luminescence; normalized: DMSO 0%, desferrioxamine 100%;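 active = mean activation of at least 10% of the iron chelator positive control signal, with at least half of replicates also reaching 10%; inconclusive = mean and replicate majority disagree about reaching 10%; inactive = mean and most replicates under 10%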
CHT allo act: human CHT allosteric activation | Q9GZV3 | CHT-expressing cells, membrane potential dye, choline EC20; active compounds read high; LV-AA mutant CHT in HEK293 cells | B-score at 10 µM | 0.49% of 310,000 active | AID 488977;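 active = initial fluorescence not abnormally high and integrated response B-score, plate-corrected, over 3 SD above library mean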
Target sequence (Q9GZV3 whole entry, looked up): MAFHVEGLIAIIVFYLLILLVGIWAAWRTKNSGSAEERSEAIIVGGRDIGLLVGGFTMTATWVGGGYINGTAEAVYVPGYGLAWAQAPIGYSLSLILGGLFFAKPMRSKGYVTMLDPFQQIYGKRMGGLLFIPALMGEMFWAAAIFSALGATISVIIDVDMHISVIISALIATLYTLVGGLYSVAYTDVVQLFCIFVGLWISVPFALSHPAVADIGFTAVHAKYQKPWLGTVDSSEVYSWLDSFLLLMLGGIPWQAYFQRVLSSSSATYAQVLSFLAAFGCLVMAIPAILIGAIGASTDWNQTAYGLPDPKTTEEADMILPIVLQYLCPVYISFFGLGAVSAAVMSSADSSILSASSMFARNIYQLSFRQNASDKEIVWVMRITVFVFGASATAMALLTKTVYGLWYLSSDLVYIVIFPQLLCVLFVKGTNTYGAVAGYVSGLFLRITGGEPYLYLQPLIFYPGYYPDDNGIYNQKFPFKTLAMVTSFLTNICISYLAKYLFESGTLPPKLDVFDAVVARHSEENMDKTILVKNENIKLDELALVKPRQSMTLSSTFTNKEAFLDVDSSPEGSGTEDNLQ
AI-2 QS mod: Vibrio harveyi AI-2 quorum sensing modulation; AID 2094; 0.4% of 300,000 active; Vibrio harveyi JMH597 AI-2 luminescence/OD600 ratio, 9 h; active compounds read low; strain lacks LuxN and CqsS sensors; 0 = neutral-control median; activity change, % at 7.5 µM; in the data active = activity change below about -75%, passing the limit was not always enough; inconclusive = no clear call, values can overlap the other calls;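 also: luminescence divided by OD600 gain over 9 h not by final OD600 alone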
VLA-4 inh: inhibition in a human VLA-4 binding assay; 0.2% of 330,000 active; AID 2557; inhibition, % (about 7 µM as worked out from the volumes in the protocol); P13612; VLA-4 expressing cells, ligand binding flow cytometry; in the data active = inhibition above about 50%
CHT inh: inhibits the human high affinity choline transporter; Q9GZV3; CHT-expressing cells, membrane potential dye, choline response; active compounds read low; B-score at 10 µM; 0.86% of 310,000 active;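 active = B-score over 3 SD under the library average, and starting fluorescence ratio not unusually high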;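 also: choline stimulus applied at its EC90 after an EC20 pre-addition; B-score computed on integrated fluorescence ratio after choline addition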
JMH597 growth rt: retest: blocks Vibrio harveyi JMH597 growth; shares compounds with AI-2 QS mod; OD600 absorbance, 9 h; lacks LuxN and CqsS sensors; growth inhibition, % at 7.5 µM; 1% of 750 active; AID 2726;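 active = every replicate shows growth inhibition above 50%; inconclusive = at least half, but not all, replicates pass that cutoff; inactive = fewer than half of replicates pass it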
BB721 const-QS lum: retest counter-screen: lowers luminescence of constitutive-QS Vibrio harveyi BB721; shares compounds with AI-2 QS mod; 9 h; inhibition, % at 7.5 µM; 95% of 750 active; AID 2727;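 active = inhibition above about 80% in every replicate, not just on average, limit read from the data; inconclusive = at least half of replicates past the limit, but not all; inactive = fewer than half of replicates past the limit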
BB721 growth: retest Vibrio harveyi BB721 growth inhibition | AID 2728 | 3% of 750 active | growth inhibition, % at 7.5 µM | OD600 absorbance, 9 h | shares compounds with AI-2 QS mod;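 active = every replicate shows growth inhibition above 50%; inconclusive = at least half but not all replicates above 50% inhibition; inactive = under half of replicates above 50% inhibition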
JMH597 AI-2 mod: Vibrio harveyi AI-2 signaling luminescence modulation – JMH597 strain, confirmation. Vibrio harveyi JMH597 AI-2 quorum sensing luminescence, 9 h; luxN and CqsS knockout, AI-2 only. inhibition, % at 7.5 µM. shares compounds with AI-2 QS mod. 97% of 750 active;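 active = every replicate shows more than 75% inhibition of signal versus neutral control wells; inconclusive = half to three quarters of replicates exceed 75% inhibition; inactive = fewer than half of replicates exceed 75% inhibition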
* hit, by the source's call.

What do the screens show for `Nc1nnc(SCCOc2cccc(Br)c2)s1`?
Platelet DG rel: -7; HIF activator: 1; CHT allo act: inactive; AI-2 QS mod: -79*; VLA-4 inh: 13; CHT inh: inactive

Results for CCc1cc(C(=O)N2CCCc3ccccc32)sc1C ?
Platelet DG rel: -7; HIF activator: 0; CHT allo act: inactive; AI-2 QS mod: 25; VLA-4 inh: -6; CHT inh: inactive

How did Cc1ccc(-c2nc3ncccn3c2Nc2ccc3c(c2)OCCO3)cc1 do in these assays?
Platelet DG rel: 2; HIF activator: 3; CHT allo act: inactive; AI-2 QS mod: 6; VLA-4 inh: 8; CHT inh: inactive

What do the screens show for `CCn1c2c(c(=N)c3c1CCC3)CCC2`?
Platelet DG rel: 12; HIF activator: 0; CHT allo act: inactive; AI-2 QS mod: 20; VLA-4 inh: -2; CHT inh: inactive

Results for COc1ccc(Cl)cc1C(=O)NNC(=O)CSc1nncn1C ?
VLA-4 inh: -4

Results for O=C(O)c1cccnc1Sc1ccc(Br)cc1 ?
Platelet DG rel: 10; HIF activator: 2; CHT allo act: inactive; AI-2 QS mod: -84*; VLA-4 inh: 5; CHT inh: inactive; JMH597 growth rt: 20; BB721 const-QS lum: 97*; BB721 growth: 44; JMH597 AI-2 mod: 97*

What do the screens show for `Cc1cccc(Oc2cnn(C(C)(C)C)c(=O)c2Cl)c1`?
Platelet DG rel: -5; HIF activator: 0; CHT allo act: inactive; AI-2 QS mod: -92*; VLA-4 inh: 24; CHT inh: inactive; JMH597 growth rt: 21; BB721 const-QS lum: 96*; BB721 growth: -19; JMH597 AI-2 mod: 98*

How did CCCCCC(=O)Nc1ccc(Cc2ccncc2)cc1 do in these assays?
Platelet DG rel: -5; HIF activator: 0; CHT allo act: inactive; AI-2 QS mod: -10; VLA-4 inh: 9; CHT inh: inactive

Results for Cc1nc(-c2cccnc2)sc1C(=O)Nc1cccc(C(F)(F)F)c1 ?
Platelet DG rel: 2; HIF activator: 1; CHT allo act: inactive; AI-2 QS mod: -86*; VLA-4 inh: -10; CHT inh: inactive; JMH597 growth rt: -15; BB721 const-QS lum: 85*; BB721 growth: 10; JMH597 AI-2 mod: 89*

What do the screens show for `CC(C)(C)C(=O)/C=C/c1ccc(Oc2ccccc2)cc1`?
Platelet DG rel: 3; HIF activator: -2; CHT allo act: inactive; AI-2 QS mod: 5; VLA-4 inh: 8; CHT inh: inactive

What do the screens show for `Cc1ccc(/C=N/NC(=O)c2ccc(Br)o2)s1`?
Platelet DG rel: -1; HIF activator: 9.9*; CHT allo act: inactive; AI-2 QS mod: 17; VLA-4 inh: 3; CHT inh: inactive

How did O=S(=O)(N/N=C\C=C\c1ccccc1)c1ccc(Cl)cc1 do in these assays?
Platelet DG rel: 7; HIF activator: 0; CHT allo act: inactive; AI-2 QS mod: -94*; VLA-4 inh: 6; CHT inh: inactive; JMH597 growth rt: 41; BB721 const-QS lum: 99*; BB721 growth: 27; JMH597 AI-2 mod: 100*

Source: PubChem (several laboratories)
